The structures appear in SMILES notation. Results with a measured potency or affinity are listed apart. Activity calls are given as the source filed them. No rule for the calls is given here.

A short description of this experiment: mammalian cell viability reduction – secondary assay, cytotoxicity control for West Nile virus antiviral project, dose response (AID 1650). Particulars: Mammalian host cell viability, cytotoxicity counter-screen; series mostly up to 10 µM. (The purpose of a counterscreen is to sort out artefacts and off-target activity.)
Turning to `CCC1CCCCN1CCCNC(=O)c1ccc(/C=C2/Sc3ccccc3NC2=O)cc1` (centres undefined), the compound was called inactive. To `CN1/C(=C\C(=S)NC(=O)c2cccc(Br)c2)C(C)(C)c2ccccc21` belongs “inactive”; to `CCN(CC)CCNC(=O)C1CCN(S(=O)(=O)c2c(C)noc2/C=C/c2ccccc2F)CC1`, “inactive”. In the case of `O=C(NC1CCCC1)C(c1ccncc1)N(Cc1ccccc1)C(=O)c1ccc(-c2ccccc2)[nH]1` (centres undefined) it was “inactive”. With `Cc1ccc(C)c(N2CCN(CCCNC(=O)CCC(=O)N3CCOc4ccc(Cl)cc43)CC2)c1`, the compound was classed as inactive. In the case of `CN(C)CCCN(C(=O)c1ccc2c(c1)OCCO2)c1nc2ccc(Cl)cc2s1` it was “inactive”; in that of `CCc1ccc(C(=O)Cn2ncc(Cl)c(Cl)c2=O)cc1`, “inactive”. With `COc1ccc(-n2c(=S)[nH]c3cc(C(=O)NCc4cccnc4)ccc3c2=O)c(OC)c1`, the outcome was inactive. `COCCn1c(SCC(=O)Nc2nnc(C)s2)nnc1-c1ccncc1`: the outcome was inactive. For the compound `Cc1coc(NC(=O)CSc2nc(-c3ccncc3)cc(C(F)(F)F)c2C#N)n1`, the result was inactive. Regarding `Cc1cccc(N(CC(=O)NCc2ccco2)C(=O)CCC(=O)Nc2ccccn2)c1C`, the outcome was inactive. In the case of `CN1CCN(C(=O)CCN2C(=O)/C(=C\c3ccc(Cl)cc3Cl)SC2=S)CC1` it was “inactive”; in that of `O=C(Nc1ccc2nc3n(c(=O)c2c1)CCCC3)c1cc([N+](=O)[O-])ccc1F`, “inactive”. As to `CN(C)CCCN(C(=O)c1ccc(S(=O)(=O)N2CCCc3ccccc32)cc1)c1nc2ccc(F)cc2s1`, the compound was classed as inactive. Turning to `CC[C@H]1CC2CN3CCc4c([nH]c5c([C@H]6C[C@H]7[C@H](CC)CN(C)[C@@H](Cc8c6[nH]c6ccccc86)[C@H]7C(=O)OC)c(OC)ccc45)C(C(=O)OC)(C2)C13`, the result was inactive. Regarding `Cc1oc(-c2ccccc2Cl)[n+]([O-])c1C`, the compound was classed as inactive. In the case of `c1ccc(-c2ccc(-c3[nH]ncc3CN3CCC(N4CCSCC4)CC3)cc2)cc1` it was “inactive”. For `COc1cccc(/C=N/NC(=O)c2cc(-c3cccn3C)n[nH]2)c1O`, the outcome was inactive. Turning to `CCOC(=O)c1cn(CC(=O)Nc2ccc(C(C)C)cc2)nn1`, the outcome was inactive. As to `CCN1CCN(c2ccc(S(=O)(=O)N3CCCCC3)cc2NC(=O)Cc2c(Cl)cccc2Cl)CC1`, the result was inactive. In the case of `CC(C)c1cc(C(=O)OCC(=O)NC(=O)NCc2ccco2)c(O)c(C(C)C)c1`, the compound was called inactive. On to `COc1ccc(/C=C2/SC(=S)N(CCC(=O)N3CCN(C)CC3)C2=O)cc1`, for which the call was inactive.

Turning to `COc1ccc(/C=C2\SC(=S)N(CCC(=O)NCCc3ccc(O)cc3)C2=O)cc1`, the compound was classed as inactive.

In the case of `CN1CCN(C(=O)CCN2C(=O)/C(=C/c3ccccc3Cl)SC2=S)CC1`, the compound was called inactive. Regarding `O=C(NCCCn1ccnc1)c1cc2nc(-c3ccc(Br)cc3)cc(C(F)(F)F)n2n1`, the outcome was inactive. For the compound `COc1ccc(C2c3ccc4ccccc4c3Oc3ncn(CCO)c(=N)c32)cc1` (centres undefined), the outcome was inactive. Regarding `N#CC(C(=O)NC1CCCCC1)c1nc2ccccc2nc1N1CCN(c2ccc(F)cc2)CC1` (centres undefined), the compound was called inactive.

On to `CCOc1ccc(NCc2cc3c(C(C)(C)C)nn(-c4ccccc4)c3[nH]c2=O)cc1`, for which the compound was called inactive. Turning to `CN(C)CCCNc1ncnc2c1c(-c1ccccc1)cn2-c1ccccc1`, the compound was classed as inactive. With `CC(=O)Oc1ccc(-c2ccc(C(=O)OCC(=O)N(C)CC(=O)Nc3ccccc3Cl)cc2)cc1`, the call was inactive. In the case of `CCN(CC)CCCC(C)NC(=O)c1c(NC(=O)c2ccccc2)sc2c1CCCC2` (centres undefined) it was “inactive”; in that of `CC(=O)Nc1ccccc1N(CC(O)Cn1c2ccccc2c2ccccc21)S(=O)(=O)c1ccc(C)cc1` (centres undefined), “inactive”; in that of `CC(C)Cc1nc2oc3c(NCCCN4CCOCC4)ncnc3c2c2c1CCC2`, “inactive”. As to `Cc1cccc(CN2CCC(CNC(=O)Nc3ccc(F)c(Cl)c3)CC2)c1`, the compound was called inactive. `COc1ccc(N2CCN(c3oc(-c4ccc(OC)c(OC)c4)nc3C#N)CC2)cc1`: the call was inactive. Take `CCN(CC)S(=O)(=O)c1ccc2c(c1)c(=O)c(C(=O)NCCOC)cn2C`: the compound was called inactive. With `CN(C)CC(O)COc1ccc(C(C)(C)c2ccc(OCC(O)CN(C)C)cc2)cc1` (centres undefined), the call was inactive. Take `CCCC1=Nc2cc(C(=O)NCCN3CCCC3)ccc2Sc2ccccc21`: the call was inactive.

Turning to `C=CCN=C1CC(C)(C)CC(=O)/C1=C(/O)CCC(=O)OC`, the result was inactive.

Source of the values: PubChem BioAssay AID1650 (Southern Research Specialized Biocontainment Screening …, 2009).
